The record followed here is PubChem BioAssay (NCATS).

Where “and” joins values, the source holds several entries; their conditions need not be identical. Equal values may be shown once. A number with no mark means an inactive call. Records with an inconclusive call do not appear. Calls of active or inactive are those of the source. Unless noted, the call rests on the fitted dose curve; in most records, active means well fitted curve in the direction sought with a large enough effect; inconclusive means small, poorly fitted or top-dose-only effect, or another doubt; inactive means no such curve, though single readings can be large; an effect the other way counts as inactive or inconclusive.

The target in test [1] is ATP-dependent 6-phosphofructokinase (Trypanosoma brucei brucei) (UniProt O15648). The experiment in a line: qHTS Assay to Find Inhibitors of T. brucei phosphofructokinase: hit validation (AID 492961).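 Further: luminescence reports ADP formed as PFK phosphorylates fructose-6-phosphate with ATP; on the % scale 0 is the no-effect control and ±100 the full control effect.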 The essentials: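 PFK 1.25 nM, F6P 0.5 mM, ATP 0.1 mM, MgCl2 5 mM, 0.1 M TEA pH 8.0, Tween20 0.01%, BSA 0.1%; 45 min RT. ADP-Glo two-step detection, luminescence. qHTS titration; curve fitting with curve-class categorization.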
Sequence of ATP-dependent 6-phosphofructokinase (Trypanosoma brucei brucei) (O15648 whole entry, looked up): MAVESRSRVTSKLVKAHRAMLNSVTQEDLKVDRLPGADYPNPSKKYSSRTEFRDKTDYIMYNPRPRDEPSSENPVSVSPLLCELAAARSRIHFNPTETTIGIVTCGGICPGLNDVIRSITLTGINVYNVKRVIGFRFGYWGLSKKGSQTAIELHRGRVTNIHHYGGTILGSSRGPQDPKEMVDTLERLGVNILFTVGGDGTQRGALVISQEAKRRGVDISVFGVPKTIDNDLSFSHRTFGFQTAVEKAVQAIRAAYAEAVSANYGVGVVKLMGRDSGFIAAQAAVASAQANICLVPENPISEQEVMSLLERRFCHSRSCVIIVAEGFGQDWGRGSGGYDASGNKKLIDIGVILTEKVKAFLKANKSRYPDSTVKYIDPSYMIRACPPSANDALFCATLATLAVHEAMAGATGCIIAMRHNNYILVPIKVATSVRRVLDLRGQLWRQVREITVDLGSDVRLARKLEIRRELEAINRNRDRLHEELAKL

The nature of test [2]: qHTS profiling for inhibitors of Plasmodium falciparum proliferation (AID 504749).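 Further: 0% = DMSO vehicle and full inhibition = artemisinin control; nearly all actives have a fitted effect of over 60% in size.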 Conditions: P. falciparum in erythrocytes, SYBR Green DNA, 72 h, at 28.7 µM (top of the series). The essentials:
(§1)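 Fluorescence of SYBR Green-bound parasite DNA, read at 485/535 nm, served as the growth measure. Infected erythrocytes were cultured with compound 72 h; artemisinin (0.29 uM) and DMSO wells defined the normalization range.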
In general terms: In qHTS, concentration-response curves come from the screen itself.

Another test concerns CP192. The test is described as above. Particulars: P. falciparum in erythrocytes, SYBR Green DNA, 72 h; series mostly up to 28.7 µM. The essentials: as §1
The next test deals with DIV14. Described as above. Conditions: P. falciparum in erythrocytes, SYBR Green DNA, 72 h; series mostly up to 28.7 µM. In outline:
as §1

For a further test, the system named is DIV17. The test is described as above. Particulars: P. falciparum in erythrocytes, SYBR Green DNA, 72 h; series mostly up to 28.7 µM. In outline: as §1
A further test concerns GB4. Described as above. Conditions: P. falciparum in erythrocytes, SYBR Green DNA, 72 h; series mostly up to 28.7 µM. In outline: as §1
A further test has as its system PC49. Described as above. Conditions: P. falciparum in erythrocytes, SYBR Green DNA, 72 h; series mostly up to 28.7 µM. In outline:
as §1

Test [3] deals with Guanine nucleotide-binding protein G(i) subunit alpha-1 (Homo sapiens) (UniProt P63096). The experiment in a line: qHTS Assay for Inhibitors of RGS12 GoLoco Motif Activity (Green Fluorophore) (AID 879).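 Further: 0% = labeled peptide with Gαi1 and full inhibition = labeled peptide alone without protein; negative values mean loss of peptide binding seen as reduced polarization.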 In outline:
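A drop in FITC polarization marked displacement of the FITC-tagged RGS12 GoLoco peptide (10 nM) from Gαi1 (50 nM). Compounds were incubated 10 min at room temperature in Tris pH 7.5 buffer containing 150 mM NaCl, 0.1 mM GDP and 0.05% NP40; unlabeled peptide titration served as control.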

A short description of test [4]: qHTS Assay for Identification of Small Molecule Antagonists for NFkB Signaling Pathway (AID 895; active means well fitted inhibition curve with a large enough effect in the signal ratio, with a control signal flat, not every such curve was filed as active; the % refers to the signal ratio; further: potency means the concentration at half of the fitted maximal effect). The essentials: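 NFkB-bla ME-180 cervical carcinoma cells with beta-lactamase reporter under NFkB response element; compounds added, then TNF alpha at 10 pM final (EC50), 5 h at 37 C. LiveBLAzer substrate 2 h, room temperature; emission 460/530 nm at 405 nm excitation.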

Test [5] addresses Cytochrome P450 2C19 (Homo sapiens) (UniProt P33261). Kind of test: qHTS Assay for Inhibitors and Substrates of Cytochrome P450 2C19 (AID 899). Further: nearly all actives have a fitted effect of over 60% in size. Further: potency means the concentration at half of the fitted maximal effect. On activity, negative = inhibition: on the % scale 0 is the no-effect control and ±100 the full control effect. The essentials:
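Human CYP2C19 (5nM) with Luciferin-H EGE at 10uM (its KM) in 50mM KPO4 was preincubated with compound for 10 min at 37C. NADPH regeneration started a 60 min 37C reaction. Luciferin was read by luminescence, normalized to 57uM ketoconazole.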

Test [6] deals with Muscarinic acetylcholine receptor M1 (Rattus norvegicus) (UniProt P08482). Kind of test: qHTS Assay for Antagonists of Acetylcholine Muscarinic M1 Receptor: Measurement of IP-One Response (AID 944). Further: nearly all actives have a fitted effect of over 75% in size. In outline:
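Antagonism was measured as loss of carbachol-driven (EC80) IP1 accumulation in CHO cells carrying rat M1, using a homogeneous IP-One TR-FRET kit read at 620 and 665 nm.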

In test [7] the target is Cytochrome P450 3A4 (Homo sapiens) (UniProt P08684). Kind of test: qHTS Assay for Inhibitors and Substrates of Cytochrome P450 3A4 (AID 884). Further: nearly all actives have a fitted effect of over 50% in size. Further: potency means the concentration at half of the fitted maximal effect. In outline:
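Luminescent readout of luciferin produced by CYP3A4 (20 nM) dealkylation of Luciferin-PPXE, 25 uM (its KM). NADPH-driven reaction ran 60 min at RT after 10 min compound preincubation; data scaled to 57 uM ketoconazole as 100% inhibition.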

Test [8] is described as follows: Confirmation and Secondary Assay for Modulators of Hemoglobin Beta Chain Splicing at IVS2 654 locus (AID 910).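 Further: per-well total GFP intensity by laser scanning cytometry after 2-day treatment; % of control where 0% means no effect.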 In outline: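 HeLa cells stably carrying EGFP interrupted by mutant beta-globin IVS2-654 intron (CMV-driven) were treated with compound for 2 days at 37C; corrected splicing was scored as total peak GFP intensity per well (488 nm excitation, 500-520 nm emission).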

A short description of test [9]: Confirmation and Secondary Assay for Modulators of Hemoglobin Beta Chain Splicing at IVS2 705 locus (AID 930).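 Further: HeLa cells stably expressing the EGFP-705 splicing reporter; GFP fluorescence per well restored by corrected splicing of the IVS2-705 intron in EGFP; % of control where 0% means no effect.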 In outline:
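Splice-correction reporter: EGFP cDNA split by beta-globin intron 2 bearing the 705 mutation, stably in HeLa. Compound incubation 2 days, 37C; fluorescent objects 5-250 µm summed per well.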

Test [10] deals with Alpha-galactosidase A (Homo sapiens) (UniProt P06280). Kind of test: Counterscreen for Glucocerebrosidase Inhibitors: qHTS Assay for Human alpha-Galactosidase at pH 4.5 (AID 992). Further: 0% is about no effect. In outline: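 Each compound is preincubated briefly with 2 nM enzyme before substrate addition (80 uM); plates then sit 20 min at ambient temperature, are quenched with 1M NaOH/1M glycine, and read fluorometrically.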
Sequence of Alpha-galactosidase A (Homo sapiens) (P06280 whole entry, looked up): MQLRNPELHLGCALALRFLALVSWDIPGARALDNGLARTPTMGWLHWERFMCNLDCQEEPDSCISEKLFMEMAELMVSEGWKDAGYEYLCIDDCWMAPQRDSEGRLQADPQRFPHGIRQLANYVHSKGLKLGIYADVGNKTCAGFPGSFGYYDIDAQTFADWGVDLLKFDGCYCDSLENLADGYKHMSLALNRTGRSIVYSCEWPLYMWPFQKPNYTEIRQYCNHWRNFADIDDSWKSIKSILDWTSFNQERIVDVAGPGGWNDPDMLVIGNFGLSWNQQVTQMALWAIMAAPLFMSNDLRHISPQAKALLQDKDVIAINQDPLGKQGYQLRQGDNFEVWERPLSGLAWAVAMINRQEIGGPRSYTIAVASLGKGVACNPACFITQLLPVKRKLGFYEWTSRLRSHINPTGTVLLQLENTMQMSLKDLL

Test [11] deals with Muscarinic acetylcholine receptor M1 (Rattus norvegicus) (UniProt P08482). The experiment in a line: qHTS Assay for Antagonists of Acetylcholine Muscarinic M1 Receptor: Kinetic Measurement of Intracellular Calcium Response (AID 943).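 Further: Fluo-4 calcium signal as peak divided by basal fluorescence over 4 min; nearly all actives have a fitted effect of over 75% in size.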 The essentials: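 Quantitative HTS in CHO-M1 (rat receptor) cells: 10 min compound exposure ahead of 100 nM carbachol, Fluo-4 fluorescence followed 4 min, value expressed as peak-to-basal ratio.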
Sequence of Muscarinic acetylcholine receptor M1 (Rattus norvegicus) (P08482 whole entry, looked up): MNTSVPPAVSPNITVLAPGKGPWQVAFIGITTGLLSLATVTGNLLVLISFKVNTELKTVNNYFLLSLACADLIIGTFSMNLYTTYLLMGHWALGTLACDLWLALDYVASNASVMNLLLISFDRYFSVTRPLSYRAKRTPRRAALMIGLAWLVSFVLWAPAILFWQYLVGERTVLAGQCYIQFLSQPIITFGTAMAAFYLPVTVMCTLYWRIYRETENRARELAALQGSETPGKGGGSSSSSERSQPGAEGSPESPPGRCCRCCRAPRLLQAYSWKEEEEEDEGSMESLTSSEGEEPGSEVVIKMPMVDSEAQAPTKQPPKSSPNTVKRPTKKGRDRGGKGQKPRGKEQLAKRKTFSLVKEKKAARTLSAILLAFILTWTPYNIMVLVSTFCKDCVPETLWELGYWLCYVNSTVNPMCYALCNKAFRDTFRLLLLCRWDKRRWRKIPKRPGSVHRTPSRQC

The target of test [12] is Rap guanine nucleotide exchange factor 3 (Homo sapiens) (UniProt O95398). The experiment in a line: Confirmatory qHTS for antagonist of cAMP-regulated guanine nucleotide exchange factor 3 (EPAC1) (AID 1645880).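 Further: plate controls were DMSO only for no effect and full effect of the ATA control for full effect; nearly all actives have a fitted effect of over 55% in size.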 In outline: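 Released BODIPY-GDP fluoresces less than Rap1-bound BODIPY-GDP; the signal is followed at 480/540 nm at 5-min intervals over 30 min, after 5 min at room temperature. Reactions contain 100 nM EPAC1, 250 nM RAP1B-BODIPY-GDP and 50 uM GDP; results are normalized to ATA and DMSO.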
Sequence of Rap guanine nucleotide exchange factor 3 (Homo sapiens) (O95398 whole entry, looked up): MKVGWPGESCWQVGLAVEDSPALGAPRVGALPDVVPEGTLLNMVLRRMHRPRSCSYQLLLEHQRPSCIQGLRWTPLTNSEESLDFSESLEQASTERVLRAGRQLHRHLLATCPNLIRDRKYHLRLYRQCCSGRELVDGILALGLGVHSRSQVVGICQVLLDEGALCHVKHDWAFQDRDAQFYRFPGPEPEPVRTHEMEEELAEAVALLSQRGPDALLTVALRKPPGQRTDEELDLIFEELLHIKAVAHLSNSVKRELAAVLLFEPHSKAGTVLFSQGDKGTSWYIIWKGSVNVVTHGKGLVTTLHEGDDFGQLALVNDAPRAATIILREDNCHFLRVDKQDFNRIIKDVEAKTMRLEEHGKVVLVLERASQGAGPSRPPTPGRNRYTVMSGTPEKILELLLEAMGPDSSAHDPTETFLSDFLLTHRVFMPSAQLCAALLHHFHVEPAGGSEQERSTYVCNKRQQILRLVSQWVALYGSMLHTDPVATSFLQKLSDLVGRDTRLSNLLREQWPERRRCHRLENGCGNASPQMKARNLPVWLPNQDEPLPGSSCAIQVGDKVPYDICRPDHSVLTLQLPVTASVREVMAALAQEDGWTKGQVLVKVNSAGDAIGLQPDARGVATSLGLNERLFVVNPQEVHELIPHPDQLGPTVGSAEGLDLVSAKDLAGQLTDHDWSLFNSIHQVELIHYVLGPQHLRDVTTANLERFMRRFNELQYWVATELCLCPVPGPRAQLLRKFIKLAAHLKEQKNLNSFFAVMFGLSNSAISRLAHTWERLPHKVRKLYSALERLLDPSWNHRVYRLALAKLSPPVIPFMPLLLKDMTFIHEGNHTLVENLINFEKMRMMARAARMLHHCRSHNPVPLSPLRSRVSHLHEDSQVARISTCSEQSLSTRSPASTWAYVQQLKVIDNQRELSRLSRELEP

Test [13] shares this target. The experiment in a line: Confirmatory qHTS for agonist of cAMP-regulated guanine nucleotide exchange factor 3 (EPAC1) (AID 1645881).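 Further: EPAC1 catalysed release of BODIPY-GDP from Rap1B seen as fluorescence loss; 100% = effect of cAMP agonist control; nearly all actives have a fitted effect of over 75% in size.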
Test [14] addresses Rap guanine nucleotide exchange factor 4 (Homo sapiens) (UniProt Q8WZA2). The experiment in a line: Confirmatory qHTS for agonist of cAMP-regulated guanine nucleotide exchange factor 4 (EPAC2) (AID 1645884).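 Further: nucleotide exchange releases bodipy-GDP from Rap1 and this lowers its fluorescence; on the % scale 0 is the no-effect control and ±100 the full control effect; nearly all actives have a fitted effect of over 65% in size.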
Test [15] has the same target. Kind of test: Confirmatory qHTS for antagonist of cAMP-regulated guanine nucleotide exchange factor 4 (EPAC2) (AID 1645885). Further: on the % scale 0 is the no-effect control and ±100 the full control effect; nearly all actives have a fitted effect of over 25% in size.

Sequence of Cytochrome P450 2C19 (Homo sapiens) (P33261 whole entry, looked up): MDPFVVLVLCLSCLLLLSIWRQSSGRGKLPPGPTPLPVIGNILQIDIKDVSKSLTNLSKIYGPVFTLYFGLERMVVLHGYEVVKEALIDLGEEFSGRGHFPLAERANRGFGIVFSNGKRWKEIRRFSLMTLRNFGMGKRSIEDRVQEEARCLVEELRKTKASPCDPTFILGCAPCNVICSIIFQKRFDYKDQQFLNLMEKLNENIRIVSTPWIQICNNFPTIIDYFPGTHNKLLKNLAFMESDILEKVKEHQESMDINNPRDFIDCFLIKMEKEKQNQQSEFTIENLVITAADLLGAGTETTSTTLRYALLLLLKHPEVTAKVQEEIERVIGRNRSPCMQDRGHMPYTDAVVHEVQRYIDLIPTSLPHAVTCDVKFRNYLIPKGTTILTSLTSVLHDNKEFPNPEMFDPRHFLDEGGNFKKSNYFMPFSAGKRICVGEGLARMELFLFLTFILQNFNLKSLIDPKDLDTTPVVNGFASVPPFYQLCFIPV
Sequence of Guanine nucleotide-binding protein G(i) subunit alpha-1 (Homo sapiens) (P63096 whole entry, looked up): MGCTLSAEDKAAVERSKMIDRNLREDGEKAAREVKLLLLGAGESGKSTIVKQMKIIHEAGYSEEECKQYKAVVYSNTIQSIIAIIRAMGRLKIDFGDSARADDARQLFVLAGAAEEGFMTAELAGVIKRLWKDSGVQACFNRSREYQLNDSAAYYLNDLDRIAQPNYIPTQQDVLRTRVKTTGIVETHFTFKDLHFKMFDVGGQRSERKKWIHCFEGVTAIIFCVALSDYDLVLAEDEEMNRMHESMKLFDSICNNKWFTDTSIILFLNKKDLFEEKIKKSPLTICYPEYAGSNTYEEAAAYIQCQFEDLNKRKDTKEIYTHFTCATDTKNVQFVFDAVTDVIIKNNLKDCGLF
Sequence of Cytochrome P450 3A4 (Homo sapiens) (P08684 whole entry, looked up): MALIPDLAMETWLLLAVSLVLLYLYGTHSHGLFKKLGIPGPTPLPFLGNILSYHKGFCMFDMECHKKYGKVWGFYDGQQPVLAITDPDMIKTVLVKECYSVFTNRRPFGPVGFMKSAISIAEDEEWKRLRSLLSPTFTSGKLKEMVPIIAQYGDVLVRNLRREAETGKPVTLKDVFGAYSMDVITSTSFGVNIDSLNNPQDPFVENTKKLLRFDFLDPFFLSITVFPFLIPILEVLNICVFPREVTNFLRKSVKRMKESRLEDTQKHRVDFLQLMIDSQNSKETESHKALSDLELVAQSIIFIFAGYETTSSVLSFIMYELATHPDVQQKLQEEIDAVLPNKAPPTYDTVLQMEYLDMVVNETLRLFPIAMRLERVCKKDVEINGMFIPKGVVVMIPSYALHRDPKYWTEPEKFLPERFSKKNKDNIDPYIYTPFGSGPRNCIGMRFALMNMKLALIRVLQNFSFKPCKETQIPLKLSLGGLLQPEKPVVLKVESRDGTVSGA
Sequence of Rap guanine nucleotide exchange factor 4 (Homo sapiens) (Q8WZA2 whole entry, looked up): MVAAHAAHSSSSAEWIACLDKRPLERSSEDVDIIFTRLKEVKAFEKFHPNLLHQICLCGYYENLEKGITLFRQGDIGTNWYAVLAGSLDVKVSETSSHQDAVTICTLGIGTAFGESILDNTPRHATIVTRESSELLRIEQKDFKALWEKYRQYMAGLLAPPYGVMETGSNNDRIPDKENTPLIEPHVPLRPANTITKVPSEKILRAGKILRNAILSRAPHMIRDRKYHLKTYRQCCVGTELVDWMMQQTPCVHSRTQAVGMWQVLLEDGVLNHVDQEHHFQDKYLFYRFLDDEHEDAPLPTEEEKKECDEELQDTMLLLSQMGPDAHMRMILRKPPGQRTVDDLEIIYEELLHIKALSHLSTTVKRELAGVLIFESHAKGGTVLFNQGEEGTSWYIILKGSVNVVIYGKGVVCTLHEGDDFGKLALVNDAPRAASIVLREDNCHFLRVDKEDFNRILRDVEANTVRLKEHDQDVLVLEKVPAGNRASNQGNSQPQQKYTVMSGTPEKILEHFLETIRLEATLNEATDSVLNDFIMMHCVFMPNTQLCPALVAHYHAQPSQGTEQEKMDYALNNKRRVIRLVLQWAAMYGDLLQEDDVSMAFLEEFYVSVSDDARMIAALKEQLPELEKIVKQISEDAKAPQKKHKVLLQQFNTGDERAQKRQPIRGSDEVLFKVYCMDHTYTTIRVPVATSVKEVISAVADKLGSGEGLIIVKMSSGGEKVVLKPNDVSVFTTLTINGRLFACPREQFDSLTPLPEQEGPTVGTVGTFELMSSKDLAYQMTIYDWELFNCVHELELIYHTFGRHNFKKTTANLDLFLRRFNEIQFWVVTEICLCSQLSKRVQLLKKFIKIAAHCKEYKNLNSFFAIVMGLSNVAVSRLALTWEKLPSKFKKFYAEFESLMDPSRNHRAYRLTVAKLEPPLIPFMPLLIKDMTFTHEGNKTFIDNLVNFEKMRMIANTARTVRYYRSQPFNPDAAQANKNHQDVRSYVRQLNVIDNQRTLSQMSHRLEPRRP

For the compound `COC(=O)[C@@H]1[C@@H]2C[C@H]3c4[nH]c5ccccc5c4CCN3C[C@@H]2CC[C@@H]1O`, the compound was classed as inactive in test [1]. The results for the activity, negative = inhibition in test [2] (parasite line A) and in [2] (parasite line B) were 13.9% and -2.77%, respectively. Besides, the Potency result in the test with CP192, in the test with DIV14, in the test with DIV17, in the test on GB4 and with PC49 was “inactive” throughout.
Regarding `CC(C)NC[C@H](O)c1ccc(NS(C)(=O)=O)cc1`, the result in [3] was inactive. The Potency result in [4], in test [5] and in test [6] was “inactive” in each case.
For the compound `O=C1CC[C@H](N2C(=O)c3ccccc3C2=O)C(=O)N1`, the compound was called inactive in test [3], in test [8] and in test [9]. Also, the Potency result in test [7], in test [4] and in [5] was “inactive” throughout.
With `N[C@@H](CO)C(=O)O`, the outcome in test [10] was inactive.
For the compound `COc1ccccc1NC(=O)Nc1nc(-c2cccnc2)nc2ccccc12`, the Potency entry in [11] and in test [6] was “inactive” in each case. In addition, the outcome in [10] was inactive.
Regarding `C=C[C@H](N)CCC(=O)O`, the result in test [3], in [8], in test [9] and in [10] was inactive. Besides, the Potency entry in [7], in [5], in test [11] and in test [6] was “inactive” each time.
As for `C[C@H](N=C(NC#N)Nc1ccncc1)C(C)(C)C`, the Potency result in test [11] and in [6] was “inactive” in each case.
Turning to `C[C@@](N)(C(=O)O)c1ccc(C(=O)O)cc1`, the Potency result in [4], in test [11] and in test [6] was “inactive” each time.
As for `S=C(S)O[C@@H]1C[C@@H]2C[C@H]1[C@@H]1CCC[C@H]21`, the call in test [3], in test [13] and in [14] was inactive. Besides, in test [7], the Potency was 3980 nM (active). The Potency entry in test [4], in [6], in [12] and in test [15] was “inactive” throughout.
Turning to `CC(C)NC[C@@H](O)COc1ccc(CCOCC2CC2)cc1`, in test [6], the Potency entry is “inactive”. Moreover, the compound was classed as inactive in test [10].
`CC(N)=NCCCC[C@H](N)C(=O)O`: the Potency result in [7], in test [11] and in [6] was “inactive” throughout.
Consider `CO[C@@]12C[C@@H](COC(=O)c3cncc(Br)c3)CN(C)[C@H]1Cc1cn(C)c3cccc2c13`, for which the Potency in [5] is 6.31 µM (active).
Take `N[C@H](CCC(=O)N[C@H](CSN=O)C(=O)NCC(=O)O)C(=O)O`: the Potency entry in test [4] and in test [11] was “inactive” throughout. Further, the result in test [10] was inactive.
On to `NC1(C(=O)O)C[C@H](C(=O)O)[C@H](C(=O)O)C1` (some centres not stated), for which, in [5], the Potency is 0.398 µM (active).
Regarding `NC[C@](O)(CS(=O)(=O)O)c1ccc(Cl)cc1`, the Potency result in test [5], in test [11] and in [6] was “inactive” in each case.
With `O=C(O)[C@H]1CCCNC1`, the Potency entry in test [5], in [11] and in [6] was “inactive” each time. The result in test [8], in [9] and in [10] was inactive.
Consider `N[C@@H](C(=O)O)c1ccc(C(=O)O)c(C(=O)O)c1`, for which the Potency in [5] is 316 nM (active) and 3.16 µM (active).
Take `N[C@@H]1CCN(O)C1=O`: the compound was classed as inactive in test [3]. In addition, the Potency result in test [6] was “inactive”.
Consider `N[C@H](C(=O)O)[C@@H]1C[C@@H]1C(=O)O`, for which the Potency result in test [6] was “inactive”. In [10], the compound was classed as inactive.
Regarding `C[C@@H]1C[C@@H]2[C@H]3CCC4=CC(=O)C=C[C@]4(C)[C@]3(F)[C@@H](O)C[C@@]2(C)[C@@]1(O)C(=O)CO`, the Potency in test [4] was 10 nM (active).
Turning to `CCN(Cc1ccncc1)C(=O)[C@@H](CO)c1ccccc1`, the result in test [3], in test [8], in test [9] and in [10] was inactive.
